PubChem BioAssay AID759 (NMMLSC, 2007)
Hit rate of the full screen: of about 190,000 compounds, about 270 (0.14%) were called active. Roughly 2% stayed inconclusive and do not appear here.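 How the source made its calls: active means GTP binding activity at least 20% away from the 100% baseline, either lowered as inhibitor or raised as activator; inconclusive means flagged as likely green fluorescent, judged across all proteins in the well; inactive means the rest.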 Many of the other results were omitted from the sample, so actives are more common in it than they were.

molecular target: GTPase HRas (Homo sapiens) (UniProt P01112); assay: modulators of GTP binding to HRas wildtype, primary screen, biochemical, bead-based flow cytometry, multiplex (AID 759); settings: GST-Ras wt beads, Bodipy-FL-GTP binding, at 10 µM, actives lie on both sides;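 further: 0% = unlabeled GTP competition control and 100% = no-compound control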
Sequence (P01112 whole entry, looked up): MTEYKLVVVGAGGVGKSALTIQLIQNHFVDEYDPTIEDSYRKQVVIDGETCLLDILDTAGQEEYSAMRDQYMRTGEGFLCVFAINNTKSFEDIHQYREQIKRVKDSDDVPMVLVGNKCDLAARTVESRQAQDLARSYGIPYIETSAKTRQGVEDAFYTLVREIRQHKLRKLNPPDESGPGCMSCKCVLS

Row | Compound | GTP binding activity
1 | CCNC(=O)CC1C(=O)N(c2ccc(OC)cc2)C(=S)N1CCc1ccncc1 (centres undefined) | 98% (inactive)
2 | COc1ccc(NC(=O)c2c(SC)nsc2SC)cc1 | 101% (inactive)
3 | CCOCCCNCc1ccc(OCc2ccc(F)cc2)c(OC)c1 | 97% (inactive)
4 | Cc1ccc(S(=O)(=O)N2CCN(C(=O)c3cccs3)CC2)cc1 | 93% (inactive)
5 | CCOC(=O)CN1CCC(c2ccccc2)CC1 | 98% (inactive)
6 | O=C(Nc1ccccc1C(=O)N1CCOCC1)c1ccc(CSc2ccccc2)cc1 | 100% (inactive)
7 | O=C(OCC1O[C@@H](OC(=O)c2cc(O)c(O)c(O)c2)[C@@H](OC(=O)c2cc(O)c(O)c(O)c2)[C@@H](OC(=O)c2cc(O)c(O)c(O)c2)[C@@H]1OC(=O)c1cc(O)c(O)c(O)c1)c1cc(O)c(O)c(O)c1 (some centres undefined) | 79% (active)
8 | COC(=O)c1ccc(/C=N/OCC(=O)Nc2cc(F)ccc2F)cc1 | 95% (inactive)
9 | COc1cc2nc(CN(C)Cc3ccc(F)cc3)[nH]c(=O)c2cc1OC | 97% (inactive)
10 | CC(C)(C)n1nc2c(c1NC(=O)c1cc3ccccc3o1)CSC2 | 96% (inactive)
11 | CCN(CC)c1ccc2c(Nc3ccccc3)c(C=O)c(=O)oc2c1 | 93% (inactive)
12 | CCn1cc(-c2cc(C(=O)O)on2)c(C)n1 | 95% (inactive)
13 | Cc1cccn2c(CN(C)C3CCCc4ccccc43)c(C(=O)N3CCOCC3)nc12 (centres undefined) | 98% (inactive)
14 | CSc1nsc(SC)c1NC(=O)OC1CCCCC1 | 39% (active)
15 | CNC(=S)NNC(=O)c1cccn(Cc2ccccc2)c1=O | 97% (inactive)
16 | Cc1cccc(-n2c(Cc3cc(=O)[nH]c(=O)[nH]3)nnc2SCC(=O)Nc2cccc(C(F)(F)F)c2)c1 | 102% (inactive)
17 | CC1(C)CC(=O)C(CC(=O)N2CCC(Cc3ccccc3)CC2)C(=O)C1 | 96% (inactive)
18 | COC(=O)C1=C(C)NC(=O)/C1=C/c1ccc(CNS(=O)(=O)c2ccc(C)cc2)o1 | 97% (inactive)
19 | CC(C)OCCCNC(=S)N1CCC(C(=O)c2ccc3c(c2)OCCO3)CC1 | 95% (inactive)
20 | c1csc(-c2nnc(COc3ccc4c(c3)OCO4)o2)c1 | 96% (inactive)
21 | Cc1[nH]c2ccccc2c1-c1ccc(Cl)nn1 | 96% (inactive)
22 | C=CCN(CC=C)S(=O)(=O)c1ccc(C(=O)Nc2nc3c(s2)CCc2ccccc2-3)cc1 | 32% (active)
23 | Cc1nc(CN2CCN(C(=O)CCc3nnc(Cc4c[nH]c5ccccc45)o3)CC2)cs1 | 95% (inactive)
24 | CC/C(Cc1ccccc1)=N/NC(=O)CCn1nnc2ccccc21 | 101% (inactive)
25 | O=C1CCC/C(=N\NC(=O)NC2CCCCC2)C1 | 97% (inactive)

Row | Compound | GTP binding activity
26 | COc1cc(C(=O)N2C(=O)c3cccc(N)c3C2=O)cc(OC)c1OC | 95% (inactive)
27 | COc1cc(N/C=C2\CC(=O)NC(C)=C2C#N)cc(OC)c1OC | 102% (inactive)
28 | Cc1ccc2c(Cl)c(C(=O)Nc3nn[nH]n3)sc2c1 | 100% (inactive)
29 | O=C1CC(c2c(F)cccc2Cl)C(n2cncn2)C(O)=C1C1NCCc2ccccc21 (centres undefined) | 94% (inactive)
30 | Cc1ccc(S(=O)(=O)N(C)c2ccc(OCC(=O)NC3=NCCS3)cc2)cc1 | 99% (inactive)
31 | COc1ccc(O)c(C(=O)c2cnc3c(c2)c(-c2ccc(F)cc2)c(C#N)c(=O)n3C)c1 | 95% (inactive)
32 | O=C(CCCc1ccccc1)NCc1ccccc1 | 94% (inactive)
33 | COC(=O)c1nn(-c2cccc(Cl)c2)ccc1=O | 97% (inactive)
34 | CCOC(=O)c1nc(Nc2ccc(C(=O)OC)cc2)c2ccccc2n1 | 77% (active)
35 | COc1c(C)cc(C(=O)C2CCCN(S(=O)(=O)c3c(C)noc3C)C2)cc1C (centres undefined) | 96% (inactive)
36 | Cc1nn(CC#N)c(=O)n1N(C)c1ncc(C(F)(F)F)cc1Cl | 99% (inactive)
37 | O=C(NC(=S)Nc1ccc(S(=O)(=O)N2CCOCC2)cc1)c1ccccc1[N+](=O)[O-] | 95% (inactive)
38 | CC(=O)N(CN1C(=O)C2C3C=CC(C3)C2C1=O)c1cccc(Cl)c1 (centres undefined) | 93% (inactive)
39 | S=c1ccc2ccccc2[nH]1 | 98% (inactive)
40 | Cc1cccc(NC(=S)Nc2ccc(Cl)c(Cl)c2)c1 | 95% (inactive)
41 | COc1ccc(/C=N/Nc2ncnc3sc4c(c23)CCCC4)cc1O | 71% (active)
42 | CC(=O)Nc1ccc(S(=O)(=O)Oc2ccc(/C=N/N=C3/NC(=O)C(CC(=O)O)S3)cc2)cc1 (centres undefined) | 92% (inactive)
43 | Cc1cccc(C(=O)N2CCC(c3nc4ccccc4s3)CC2)c1 | 95% (inactive)
44 | O=C(CN(C(=O)c1csnn1)c1cccc(F)c1)NCc1ccc(F)cc1 | 99% (inactive)
45 | Cc1cccc(NC(=O)CSc2nc3[nH]ncc3c(=O)[nH]2)c1 | 97% (inactive)
46 | O=C(Nc1ccc(N2CCOCC2)cc1)c1ccc2c(c1)OCO2 | 99% (inactive)
47 | Cc1cccc(C)c1N1CCN(S(=O)(=O)N2CCCCC2)CC1 | 96% (inactive)
48 | CCSc1nc(C)c(CCOc2cccc(C)c2)c(=O)[nH]1 | 98% (inactive)
49 | COc1ccccc1NC(=O)COC(=O)Cc1ccc(S(=O)(=O)N2CCCCC2)s1 | 98% (inactive)
50 | C=CCNC(=O)CC12CC3CC(C1)CC(CC(=O)NCC=C)(C3)C2 | 99% (inactive)

Row | Compound | GTP binding activity
51 | CCOC(=O)c1ccc(Nc2cc(C)nc3nc(C)nn23)cc1 | 98% (inactive)
52 | CCn1c(SCc2cc(=O)n3ccsc3n2)nc2ccccc21 | 102% (inactive)
53 | O=C(CNCc1ccc(Cl)cc1)Nc1cccc(C(=O)O)c1 | 95% (inactive)
54 | CCC(C)NC(=O)/C=C/c1ccc(S(=O)(=O)NCc2ccco2)cc1 (centres undefined) | 99% (inactive)
55 | Cc1cc(C)nc(NNC2=CC(=O)CC(C)(C)C2)n1 | 99% (inactive)
56 | O=C(CC12CC3CC(CC(C3)C1)C2)NCc1ccco1 | 96% (inactive)
57 | CCNC(=O)CC1C(=O)N(c2ccc(F)cc2)C(=O)N1Cc1cccs1 (centres undefined) | 100% (inactive)
58 | Cc1ccc(NC(=O)CSc2nc(CSc3ccc(C)cc3)cc(=O)[nH]2)cc1 | 95% (inactive)
59 | COCCN(CCOC)S(=O)(=O)c1ccc(C(=O)Nc2nc3c(s2)CCc2ccccc2-3)cc1 | 104% (inactive)
60 | CC(C)N(C)C(=O)CCc1nnc(CCc2c[nH]c3ccccc23)o1 | 93% (inactive)
61 | C=C(C)C1CC=C(C)/C(=N/NC(=O)CCCNc2cccc(C)c2)C1 (centres undefined) | 96% (inactive)
62 | COC(=O)c1cccnc1NC(=S)NC(C)C | 95% (inactive)
63 | CCCCNC(=O)Nc1c(C)cc(SC#N)cc1C | 95% (inactive)
64 | Cc1ccc(SCCC(=O)NCc2ccccn2)cc1 | 99% (inactive)
65 | C=CCOCCN(C)C1=NS(=O)(=O)c2ccccc21 | 100% (inactive)
66 | O=C1CN(C(=O)CN2C(=O)NC3(CCCCC3)C2=O)c2ccccc2N1 | 98% (inactive)
67 | CC(=O)C1(C)N(O)C(C)(C)C(c2cccs2)=[N+]1[O-] (centres undefined) | 98% (inactive)
68 | Cc1cc(OC(=O)c2ccccc2)c([N+](=O)[O-])c(=O)[nH]1 | 101% (inactive)
69 | O=C(O)/C=C/c1cn(Cc2ccccc2)nc1-c1cccs1 | 120% [activator] (active)
70 | CN1C(=O)/C(=N/OC(=O)c2ccccc2Br)c2ccccc21 | 91% (inactive)
71 | C=CCNc1nc(Nc2ccc(Cl)cc2)nc(OC)n1 | 104% (inactive)
72 | CNC(=O)NC(=O)CSc1nnc(-c2ccc(F)cc2)n1CC1CCCO1 (centres undefined) | 97% (inactive)
73 | N#CC1=C(N)Oc2[nH]c(=S)[nH]c(=O)c2C12C(=O)Nc1ccccc12 (centres undefined) | 96% (inactive)
74 | COc1ccc(/C=C/CN2CCN(Cc3ccc(C)cc3)C(CCO)C2)cc1 (centres undefined) | 105% (inactive)
75 | O=C(Nc1ccccc1F)c1ccccc1-c1ccccc1 | 76% (active)

Row | Compound | GTP binding activity
76 | CCCSc1nc2[nH]ncc2c(=O)[nH]1 | 101% (inactive)
77 | NNC(=O)c1cnn(-c2ccccc2)c1C(F)(F)F | 98% (inactive)
78 | Cc1ccc(NC(=O)c2oc3ccccc3c2C)c([N+](=O)[O-])c1 | 101% (inactive)
79 | CC(C)(O)C#Cc1ncc(C(F)(F)F)cc1Cl | 98% (inactive)
80 | CCCCn1c(N)c(N(CC)C(=O)/C=C/c2ccco2)c(=O)[nH]c1=O | 99% (inactive)
81 | O=C(NCc1nnc(SCC(=O)N2CCC(Cc3ccccc3)CC2)o1)c1ccco1 | 98% (inactive)
82 | CN(Cc1cc2cc(F)ccc2[nH]1)Cc1nc(-c2cnccn2)no1 | 98% (inactive)
83 | COc1ccc(S(=O)(=O)N2CCOCC2)cc1NC(=O)CSc1ncnc2ccccc12 | 93% (inactive)
84 | NS(=O)(=O)c1ccc(NC(=S)NNC(=O)c2cccs2)cc1 | 97% (inactive)
85 | CNC(=O)C(=O)N/N=C/c1ccccn1 | 95% (inactive)
86 | COc1cccc(OC)c1C(=O)NC(=S)NCc1ccco1 | 95% (inactive)
87 | O=C(COc1ccccc1Cl)Nc1ccc(C(=O)c2ccc(C(=O)O)cc2)cc1 | 100% (inactive)
88 | CCc1ccc(NC(=O)C(=O)N/N=C(\C)CC(=O)NCCOC)cc1 | 96% (inactive)
89 | COc1cccc(C(=O)Nc2cccnc2)c1OC | 98% (inactive)
90 | CC(=O)c1ccc(N=C2SCCCN2C(=O)C2CCCCC2)cc1 | 97% (inactive)
91 | Cc1[nH]c2c(C(=O)N3CCCC(CCC(=O)NCc4ccccc4F)C3)cccc2c1C (centres undefined) | 106% (inactive)
92 | CCOC(=O)c1cc2c(=O)[nH]c(C(Cl)(Cl)Cl)nc2o1 | 100% (inactive)
93 | Nc1ccc(Cl)c(S(=O)(=O)Nc2ccccc2Cl)c1 | 98% (inactive)
94 | O=C(CCN1CCCCC1)N=Nc1c(O)[nH]c2ccccc12 | 98% (inactive)
95 | Nc1nnc(SCn2nnc3ccccc3c2=O)s1 | 95% (inactive)
96 | FC(F)(F)c1cccc(Cc2noc(CN3CCC(N4CCCCC4)CC3)n2)c1 | 104% (inactive)
97 | CN(C)C(=O)CSc1n[nH]c(-c2ccco2)n1 | 94% (inactive)
98 | C=C(C)CNC(=S)N/N=C/c1ccccc1OCC(=O)O | 95% (inactive)
99 | CN1CCN(CCCCOc2ccccc2-c2ccccc2)CC1 | 99% (inactive)
